# Experimental data: the supplement of paper PMC8728848
# The full list was thinned out, with the strongest signals kept by preference.
# B1: HA-61200 (Pseudomonas aeruginosa), Q02SP8_PSEAB (protein)
# chain: MNKCYALVWNVSQGCWNVVSEGSRRRGKPAGAKAAIASVLALLGATALAPAYALPSGGTVVGGSANGEIHLSGGNSLSVNQKVDKLIANWDSFSVAAGERVIFNQPSSSSIALNRVIGTKASDIQGRIDANGQVFLVNPNGVLFGRGAQVNVGGLVASTLDITDAEFNGNSSRYRFTGPSTNGVLNHGGAITAAEGGSIALLGAQVDNRGTVLAQMGGVGLGAGSDLTLNFDGNKLLDIRVDAGVANALASNGGLLKADGGRVLMAARTANALLNTVVNSQGAIEARSLRGKNGRIVLDG
# Tests used:
# Experiment in all cases: glycan array binding signal (z-score within array); higher = stronger binding
# Conditions in all cases: glycan notation: IUPAC condensed, linker removed
# Fuc(a1-2)Gal(b1-3)GlcNAc = molecular target: Fuc(a1-2)Gal(b1-3)GlcNAc
# In short: (§1)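 The binding signal is a Z-score computed within each array. Data were drawn from 3228 arrays in the Consortium for Functional Glycomics database, restricted to those with a known protein sequence. Scores were averaged over arrays of the same protein sequence at different concentrations or buffers, and over linkers, and negative values can be taken as non-binding.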
# [1] = molecular target: Fuc(a1-2)Gal(b1-3)GlcNAc(b1-2)Man(a1-3)[Fuc(a1-2)Gal(b1-3)GlcNAc(b1-2)Man(a1-6)]Man(b1-4)GlcNAc(b1-4)GlcNAc
# In short: as §1
# [2] = molecular target: Fuc(a1-2)Gal(b1-3)[Fuc(a1-4)]GlcNAc(b1-3)[Gal(b1-4)GlcNAc(b1-6)]Gal(b1-4)Glc
# In short: as §1
# [3] = molecular target: Fuc(a1-2)Gal(b1-4)GlcNAc(b1-3)GalNAc
# In short: as §1
# [4] = molecular target: Fuc(a1-2)[Gal(a1-3)]Gal(b1-4)[Fuc(a1-3)]GlcNAc(b1-3)GalNAc
# In short: as §1
# [5] = molecular target: Fuc(a1-3)[Gal(b1-4)]GlcNAc6S
# In short: as §1
# Gal(a1-3)Gal = molecular target: Gal(a1-3)Gal
# In short: as §1
# [6] = molecular target: Gal(a1-3)Gal(b1-3)GlcNAc(b1-2)Man(a1-3)[Gal(a1-3)Gal(b1-3)GlcNAc(b1-2)Man(a1-6)]Man(b1-4)GlcNAc(b1-4)GlcNAc
# In short: as §1
# [7] = molecular target: Gal(a1-4)Gal(b1-3)GlcNAc(b1-2)Man(a1-3)[Gal(a1-4)Gal(b1-3)GlcNAc(b1-2)Man(a1-6)]Man(b1-4)GlcNAc(b1-4)GlcNAc
# In short: as §1
# [8] = molecular target: Gal(b1-3)GlcNAc(a1-3)Gal(b1-4)GlcNAc
# In short: as §1
# [9] = molecular target: Gal(b1-3)GlcNAc(b1-2)Man(a1-3)[Gal(b1-3)GlcNAc(b1-2)Man(a1-6)]Man(b1-4)GlcNAc(b1-4)[Fuc(a1-6)]GlcNAc
# In short: as §1
# [10] = molecular target: Gal(b1-3)GlcNAc(b1-3)Gal(b1-4)GlcNAc(b1-3)Gal(b1-4)GlcNAc(b1-2)[Gal(b1-3)GlcNAc(b1-3)Gal(b1-4)GlcNAc(b1-3)Gal(b1-4)GlcNAc(b1-6)]Man(a1-6)[Gal(b1-3)GlcNAc(b1-3)Gal(b1-4)GlcNAc(b1-3)Gal(b1-4)GlcNAc(b1-2)Man(a1-3)]Man(b1-4)GlcNAc(b1-4)[Fuc(a1-6)]GlcNAc
# In short: as §1
# [11] = molecular target: Gal(b1-3)GlcNAc(b1-6)GalNAc
# In short: as §1
# [12] = molecular target: Gal(b1-3)[Neu5Ac(a2-6)]GalNAc
# In short: as §1
# [13] = molecular target: Gal(b1-4)GlcNAc(b1-2)[Gal(b1-4)GlcNAc(b1-6)]Man(a1-6)[GlcNAc(b1-4)][Gal(b1-4)GlcNAc(b1-2)Man(a1-3)]Man(b1-4)GlcNAc(b1-4)GlcNAc
# In short: as §1
# [14] = molecular target: Gal(b1-4)GlcNAc(b1-3)Gal(b1-4)GlcNAc(b1-3)Gal(b1-4)GlcNAc
# In short: as §1
# [15] = molecular target: Gal(b1-4)GlcNAc(b1-3)Gal(b1-4)GlcNAc(b1-3)Gal(b1-4)GlcNAc(b1-2)Man(a1-3)[Gal(b1-4)GlcNAc(b1-3)Gal(b1-4)GlcNAc(b1-3)Gal(b1-4)GlcNAc(b1-2)Man(a1-6)]Man(b1-4)GlcNAc(b1-4)GlcNAc
# In short: as §1
# [16] = molecular target: Gal(b1-4)GlcNAc(b1-3)Gal(b1-4)GlcNAc(b1-3)Gal(b1-4)GlcNAc(b1-2)Man(a1-3)[Gal(b1-4)GlcNAc(b1-3)Gal(b1-4)GlcNAc(b1-3)Gal(b1-4)GlcNAc(b1-2)Man(a1-6)]Man(b1-4)GlcNAc(b1-4)[Fuc(a1-6)]GlcNAc
# In short: as §1
# [17] = molecular target: Gal(b1-4)GlcNAc(b1-3)Gal(b1-4)GlcNAc(b1-3)Gal(b1-4)GlcNAc(b1-3)Gal(b1-4)GlcNAc(b1-2)Man(a1-3)[Gal(b1-4)GlcNAc(b1-3)Gal(b1-4)GlcNAc(b1-3)Gal(b1-4)GlcNAc(b1-3)Gal(b1-4)GlcNAc(b1-2)Man(a1-6)]Man(b1-4)GlcNAc(b1-4)GlcNAc
# In short: as §1
# [18] = molecular target: Gal(b1-4)GlcNAc(b1-3)Gal(b1-4)GlcNAc(b1-3)Gal(b1-4)GlcNAc(b1-3)Gal(b1-4)GlcNAc(b1-3)Gal(b1-4)GlcNAc(b1-2)Man(a1-3)[Gal(b1-4)GlcNAc(b1-3)Gal(b1-4)GlcNAc(b1-3)Gal(b1-4)GlcNAc(b1-3)Gal(b1-4)GlcNAc(b1-3)Gal(b1-4)GlcNAc(b1-2)Man(a1-6)]Man(b1-4)GlcNAc(b1-4)[Fuc(a1-6)]GlcNAc
# In short: as §1
# [19] = molecular target: Gal3S(b1-3)[Fuc(a1-4)]GlcNAc
# In short: as §1
# GlcA(b1-3)Gal = molecular target: GlcA(b1-3)Gal
# In short: as §1
# [20] = molecular target: GlcNAc(a1-4)Gal(b1-4)GlcNAc
# In short: as §1
# [21] = molecular target: GlcNAc(b1-3)Gal(b1-4)GlcNAc(b1-3)Gal(b1-4)GlcNAc(b1-3)Gal(b1-4)GlcNAc(b1-3)Gal(b1-4)GlcNAc(b1-2)Man(a1-3)[GlcNAc(b1-3)Gal(b1-4)GlcNAc(b1-3)Gal(b1-4)GlcNAc(b1-3)Gal(b1-4)GlcNAc(b1-3)Gal(b1-4)GlcNAc(b1-2)Man(a1-6)]Man(b1-4)GlcNAc(b1-4)GlcNAc
# In short: as §1
# Kdn(a2-3)Gal(b1-3)GalNAc = molecular target: Kdn(a2-3)Gal(b1-3)GalNAc
# In short: as §1
# [22] = molecular target: Man(a1-2)Man(a1-3)[Man(a1-6)]Man(a1-6)[Man(a1-2)Man(a1-3)]Man(b1-4)GlcNAc(b1-4)GlcNAc
# In short: as §1
# [23] = molecular target: Man(a1-3)[Man(a1-6)]Man(a1-6)[Man(a1-3)]Man(b1-4)GlcNAc(b1-4)GlcNAc
# In short: as §1
# [24] = molecular target: Neu5Ac(a2-3)Gal(b1-3)[Neu5Ac(a2-6)]GalNAc
# In short: as §1
# [25] = molecular target: Neu5Ac(a2-3)Gal(b1-4)GlcNAc(b1-2)Man(a1-3)[Neu5Ac(a2-6)Gal(b1-4)GlcNAc(b1-2)Man(a1-6)]Man(b1-4)GlcNAc(b1-4)GlcNAc
# In short: as §1
# [26] = molecular target: Neu5Ac(a2-3)Gal(b1-4)GlcNAc(b1-3)Gal(b1-4)GlcNAc(b1-3)Gal(b1-4)GlcNAc(b1-2)Man(a1-3)[Neu5Ac(a2-3)Gal(b1-4)GlcNAc(b1-3)Gal(b1-4)GlcNAc(b1-3)Gal(b1-4)GlcNAc(b1-2)Man(a1-6)]GalNAc
# In short: as §1
# [27] = molecular target: Neu5Ac(a2-3)Gal(b1-4)[Fuc(a1-3)]GlcNAc6S
# In short: as §1
# [28] = molecular target: Neu5Ac(a2-6)Gal(b1-4)GlcNAc(b1-3)Gal(b1-4)GlcNAc(b1-3)Gal(b1-4)GlcNAc(b1-2)Man(a1-3)[Neu5Ac(a2-6)Gal(b1-4)GlcNAc(b1-3)Gal(b1-4)GlcNAc(b1-3)Gal(b1-4)GlcNAc(b1-2)Man(a1-6)]GalNAc
# In short: as §1
# [29] = molecular target: Neu5Ac(a2-8)Neu5Ac(a2-3)Gal(b1-3)GalNAc(b1-4)[Neu5Ac(a2-8)Neu5Ac(a2-3)]Gal(b1-4)Glc
# In short: as §1
# [30] = molecular target: Neu5Gc(a2-8)Neu5Gc(a2-6)Gal(b1-4)GlcNAc
# In short: as §1
binder,measurement,setting,value
B1,glycan array binding signal (z-score),Fuc(a1-2)Gal(b1-3)GlcNAc,-1.2
same,glycan array binding signal (z-score),[1],4.52
same,glycan array binding signal (z-score),[2],0.396
same,glycan array binding signal (z-score),[3],-0.278
same,glycan array binding signal (z-score),[4],1.01
same,glycan array binding signal (z-score),[5],1.51
same,glycan array binding signal (z-score),Gal(a1-3)Gal,-0.38
same,glycan array binding signal (z-score),[6],5.54
same,glycan array binding signal (z-score),[7],9.66
same,glycan array binding signal (z-score),[8],-0.012
same,glycan array binding signal (z-score),[9],5.22
same,glycan array binding signal (z-score),[10],2.44
same,glycan array binding signal (z-score),[11],0.257
same,glycan array binding signal (z-score),[12],-0.393
same,glycan array binding signal (z-score),[13],0.379
same,glycan array binding signal (z-score),[14],-0.492
same,glycan array binding signal (z-score),[15],3.1
same,glycan array binding signal (z-score),[16],3.46
same,glycan array binding signal (z-score),[17],5.18
same,glycan array binding signal (z-score),[18],2.6
same,glycan array binding signal (z-score),[19],0.232
same,glycan array binding signal (z-score),GlcA(b1-3)Gal,-0.781
same,glycan array binding signal (z-score),[20],-0.006
same,glycan array binding signal (z-score),[21],0.298
same,glycan array binding signal (z-score),Kdn(a2-3)Gal(b1-3)GalNAc,-0.393
same,glycan array binding signal (z-score),[22],-0.706
same,glycan array binding signal (z-score),[23],1.41
same,glycan array binding signal (z-score),[24],-0.092
same,glycan array binding signal (z-score),[25],-0.276
same,glycan array binding signal (z-score),[26],3.75
same,glycan array binding signal (z-score),[27],-0.953
same,glycan array binding signal (z-score),[28],4.49
same,glycan array binding signal (z-score),[29],-0.215
same,glycan array binding signal (z-score),[30],-0.263
